Bioassay records (PubChem BioAssay)
Only some compounds are listed: those with a hit (about 2.1% of all), similar ones and a draw of the others.
SIRT5 block – sirtuin-5 (human) deacylase inhibition; AID 652115; inhibition, % at 15 µM; 330,000 tested, 1.1% active; Purified SirT5, succinyl-peptide AMC, trypsin-coupled fluorescence; Q9NXA8; in the data active = inhibition above about 15%
Target sequence (Q9NXA8 whole entry, looked up): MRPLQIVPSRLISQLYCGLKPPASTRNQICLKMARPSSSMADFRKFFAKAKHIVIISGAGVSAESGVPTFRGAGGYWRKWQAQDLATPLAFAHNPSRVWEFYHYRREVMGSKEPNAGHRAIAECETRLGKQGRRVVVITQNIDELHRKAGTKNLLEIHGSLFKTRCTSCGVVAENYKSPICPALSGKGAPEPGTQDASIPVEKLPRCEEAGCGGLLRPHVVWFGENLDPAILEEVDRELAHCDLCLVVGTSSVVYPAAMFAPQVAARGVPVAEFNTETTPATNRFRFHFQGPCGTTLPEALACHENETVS
ARNT TACC3 PPI – disruptors of human ARNT/TACC3 interaction. Q9Y6A5. AlphaScreen His-ARNT PAS-B/GST-TACC3 binding, luminescence; TACC3 fragment carries E629A point mutation. inhibition, % at 9.99 µM. 390,000 tested, 0.66% active;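 active = mean inhibition of replicates at least 50% and at least half of replicates each reaching 50%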;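 note: 0% = complete ARNT plus TACC3 wells and 100% = ARNT alone without TACC3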
NSD2 inh – inhibitors of human histone methyltransferase NSD2 | 310,000 tested, 0.54% active | O96028 | AID 743445 | inhibition, % at 12.5 µM | NSD2 peptide methylation, AlphaScreen, 120 min; in the data active = inhibition above about 50%
Casp6 inh – blocks human caspase-6 cleavage activity; P55212; purified caspase-6, Z-VEID-R110 cleavage fluorescence; 350,000 tested, 0.53% active; inhibition, % at 12.5 µM;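 active = mean inhibition across replicates at least about 35%, with every replicate also reaching that limit, limit read from the data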;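 note: 0% = median of neutral control wells and 100% = no fluorescence left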
Target sequence (P55212 24-179 limits assumed): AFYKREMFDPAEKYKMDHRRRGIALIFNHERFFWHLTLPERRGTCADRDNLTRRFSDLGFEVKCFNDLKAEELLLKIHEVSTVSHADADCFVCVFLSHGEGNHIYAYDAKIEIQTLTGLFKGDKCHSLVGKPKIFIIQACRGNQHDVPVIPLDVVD
Target sequence (P55212 194-293 limits assumed): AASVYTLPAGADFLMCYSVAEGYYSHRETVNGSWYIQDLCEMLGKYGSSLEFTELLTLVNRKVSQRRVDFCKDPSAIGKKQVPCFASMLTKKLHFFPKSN
PfHsp90 yeast 2 – reduces growth (ATP signal) of yeast expressing P. falciparum Hsp90; inhibition, % at 9.4 µM; 310,000 tested, 0.32% active; S. cerevisiae expressing PfHsp90, BacTiter-Glo ATP, 48 h; yeast lacking PDR1 and PDR3 efflux regulators;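 active = every replicate shows inhibition above about 80%, whatever the replicate mean, limit read from the data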;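 note: 0% = DMSO neutral controls and 100% = 20 µM radicicol positive controls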
AlphaScreen art – interferes with AlphaScreen signal, flagging NSD2 false positives | shares compounds with NSD2 inh | AlphaScreen artifact counterscreen, preloaded methylated H4 peptide | AC35, µM (doses to about 10 µM), inactives show top-dose activity change, negative = signal loss | 1,500 tested, 9.4% active | AID 1053174; call rule not given here
* = called active by the depositor; nt = no result shown.

SMILES | SIRT5 block | ARNT TACC3 PPI | NSD2 inh | Casp6 inh | PfHsp90 yeast 2 | AlphaScreen art
CCCC(=O)Nc1ccc2c(c1)OC[C@H](C)N(Cc1cccc(F)c1)C[C@H](C)[C@@H](OC)CN(C)C2=O | 0.8 | nt | nt | 0.1 | nt | nt
C[C@@H]1CN([C@H](C)CO)C(=O)c2cc(C3=CCCCC3)cnc2O[C@@H]1CN(C)Cc1ccccn1 | 1.0 | 4.1 | nt | 6.1 | nt | nt
O=C(CSc1n[nH]c(-c2ccncc2)n1)Nc1ccc(Cl)c(Cl)c1 | 3.3 | 10.8 | 62.6* | 1.6 | -14.9 | -0.4%
Cc1ccc(S(=O)(=O)Nc2ccc3c(c2)C(=O)N([C@@H](C)CO)C[C@@H](C)[C@@H](CN(C)S(=O)(=O)c2ccccc2)OCCCC[C@H](C)O3)cc1 | 0.4 | -1.3 | nt | -1.9 | nt | nt
CCCCCCC(=O)N(O)C1CC(=O)N(Cc2ccccc2)C1=O (stereo unspecified) | nt | nt | -0.7 | nt | -16.0 | nt
O=C(C[C@@H]1CC[C@H](NC(=O)c2ccccc2)[C@H](CO)O1)Nc1ccc(-c2ccccc2)cc1 | -0.9 | 7.7 | nt | 2.1 | nt | nt
COc1ccc(CCNC(=O)C2CCN(C(=O)c3ccccc3C)CC2)cc1 | -2.1 | -9.8 | 50.8* | 1.3 | 6.7 | -2.0%
CCC(=O)N1C[C@@H](C)[C@H](OC)CN(C)C(=O)c2ccc(NC(=O)c3ccno3)cc2OC[C@@H]1C | nt | nt | nt | -0.6 | nt | nt
Cc1ccc(S(=O)(=O)Nc2ccc3c(c2)C(=O)N([C@H](C)CO)C[C@@H](C)[C@H](CN(C)S(=O)(=O)c2ccccc2)OCCCC[C@H](C)O3)cc1 | 10.0 | -3.9 | nt | 3.3 | nt | nt
Cc1nc(C)c(C(=O)Nc2ncc([N+](=O)[O-])s2)o1 | 10.0 | 18.1 | 50.2* | 33.1 | 19.6 | -10.5%
COc1ccc(-c2nnc(SCC(=O)c3ccc(O)cc3O)o2)cc1 | 0.3 | 4.0 | 81.5* | 4.1 | 10.4 | -3.2%
O=C(CNC(=O)C1COc2ccccc2O1)N/N=C\c1cccc(O)c1 (stereo unspecified) | nt | -4.7 | -1.1 | nt | -2.2 | nt
COc1ccccc1-c1ccc([C@H]2[C@H]3CN(Cc4ccncc4)CCCCN3[C@H]2CO)cc1 | -4.3 | 8.6 | nt | nt | nt | nt
CN1CCN(C(=O)Nc2ccccc2)CC1 | 2.6 | 1.1 | -1.0 | -0.1 | -14.4 | nt
COc1ccc(CCNc2c([N+](=O)[O-])ncn2C)cc1OC | -1.8 | -12.8 | 60.6* | 1.3 | -26.0 | -3.2%
CN1c2cccc3cccc(c23)N(C)C1(C)C | nt | 11.6 | 94.5* | nt | 25.8 | -5.4%
CO[C@H]1CN(C)C(=O)c2cc(NC(=O)NC(C)C)ccc2OC[C@@H](C)N(Cc2cncnc2)C[C@H]1C | nt | -8.0 | nt | nt | nt | nt
CCN(CC)c1ccc(N)cc1 | nt | nt | nt | nt | 3.8 | nt
COc1ccc(/C=N/NC(=O)c2cc(O)c(O)c(O)c2)cc1Cn1cc([N+](=O)[O-])cn1 | 3.0 | 18.1 | 72.6* | 62.0* | 13.6 | 8.63µM*
C[C@@H]1CCCCO[C@@H](CN(C)CC2CC2)[C@H](C)CN([C@H](C)CO)C(=O)c2cc(NC(=O)CCC(F)(F)F)ccc2O1 | 7.8 | nt | nt | 2.2 | nt | nt
COc1ccc(C)cc1NC(=O)CNC(c1ccccc1)c1ccccc1 | -3.0 | -10.3 | 14.7 | 0.3 | -28.9 | nt
C[C@@H]1CCCCO[C@H](CN(C)S(=O)(=O)c2cn(C)cn2)[C@@H](C)CN([C@H](C)CO)C(=O)c2cc(NS(=O)(=O)c3ccccc3)ccc2O1 | -0.8 | -12.3 | nt | -0.2 | nt | nt
C[C@H](CO)N1C[C@H](C)[C@H](CN(C)CC2CC2)Oc2cc(C#CC3CC3)ccc2S1(=O)=O | 1.1 | 1.8 | nt | 0.0 | nt | nt
C[C@@H]1CN([C@H](C)CO)C(=O)c2cc(NC(=O)CCCCCC(=O)Nc3ccccc3N)ccc2O[C@H]1CN(C)S(C)(=O)=O | -1.3 | 10.1 | nt | 1.7 | nt | nt
CCNC(=O)C1CCCN(C(=O)c2ccccc2OC(F)(F)F)CC1 (stereo unspecified) | -0.5 | nt | 60.3* | -0.7 | nt | -3.3%
SMILES | SIRT5 block | ARNT TACC3 PPI | NSD2 inh | Casp6 inh | PfHsp90 yeast 2 | AlphaScreen art
Nc1cc(=O)[nH]c(SCC(=O)Nc2ccc(Cl)c(Cl)c2)n1 | nt | 0.9 | 115.5* | nt | 6.2 | -0.4%
N#Cc1cc(-c2ccccc2)nnc1Oc1ccccc1Cl | nt | -2.0 | 71.1* | nt | 3.5 | 1.2%
CN(C(=O)CSc1nc(-c2ccc(C(C)(C)C)cc2)c(C#N)c(=O)[nH]1)C1CCCCC1 | 17.3* | -2.9 | 59.7* | 35.4* | -15.5 | -3.2%
O=C(CSc1nc(-c2ccccc2)c(-c2ccccc2)o1)Nc1nnc(-c2ccccc2)s1 | nt | 6.6 | 76.4* | nt | nt | 2.4%
O=C(CC1(O)C(=O)Nc2cc(Cl)cc(Cl)c21)c1ccncc1 (stereo unspecified) | nt | -0.6 | 96.7* | nt | 5.9 | 4.7%
C[C@@H]1CCCCO[C@H](CN(C)C(=O)NC2CCCCC2)[C@H](C)CN([C@H](C)CO)C(=O)c2cc(NC(=O)C3CCCCC3)ccc2O1 | 2.1 | -1.9 | nt | 3.9 | nt | nt
C[C@@H]1CN([C@@H](C)CO)S(=O)(=O)c2ccc(C#Cc3ccccc3)cc2O[C@H]1CN(C)C | -1.0 | 1.3 | nt | 0.0 | nt | nt
C[C@@H]1CN([C@H](C)CO)C(=O)Cc2cc(NC(=O)NC3CCCCC3)ccc2O[C@@H]1CN(C)S(C)(=O)=O | 1.2 | -1.6 | nt | -3.7 | nt | nt
CCN=C1S/C(=C\c2cn(C(C)=O)nc2-c2ccccc2)C(=O)N1CC | nt | -0.4 | -2.5 | nt | nt | nt
CCN(CC)CCNS(=O)(=O)c1ccc2c3c(cccc13)C(=O)N2 | -17.2 | -0.7 | 54.9* | -5.7 | -22.8 | 0.8%
COc1cc(C(=O)c2nccc3cc(OC)c(OC)cc23)c([N+](=O)[O-])cc1OC | 1.3 | 17.4 | 53.8* | 20.2 | -40.2 | -9.3%
C[C@H](CO)N1C[C@H](C)[C@@H](CN(C)C(=O)NC2CCCC2)Oc2cc(/C=C/c3ccccc3)ccc2S1(=O)=O | 0.3 | 5.4 | nt | 3.0 | nt | nt
CCOCCCNC(=O)Cn1cc2c(n1)-c1c(oc(C(=O)N3CCCC3)c1C)CC2 | 6.9 | nt | 97.1* | 8.4 | nt | -7.7%
C[C@@H]1CN([C@H](C)CO)C(=O)Cc2cc(NC(=O)CCC(F)(F)F)ccc2O[C@@H]1CN(C)Cc1ccc(C(=O)Nc2ccccc2N)cc1 | 2.5 | 3.4 | nt | -1.3 | nt | nt
Fc1ccc(C2CCNCC2COc2ccc3c(c2)OCO3)cc1 (stereo unspecified) | -2.6 | 20.5 | 63.6* | -2.2 | 0.0 | -20.2%
O=c1c2ccccc2nc(COc2ccccc2)n1/N=C/c1ccc(O)c(O)c1 | -3.4 | 10.6 | 64.9* | 13.5 | 16.7 | -13.4%
COc1cccc(S(=O)(=O)Nc2ccc3c(c2)C(=O)N(C)[C@H]2CC[C@@H](CC(=O)O)O[C@H]2CO3)c1 | nt | -5.8 | nt | nt | nt | nt
Cc1ccc([C@@H]2CC=C(C(=O)O)[C@H](c3ccc(Br)cc3)N2S(=O)(=O)c2ccc(C)cc2)cc1 | 4.3 | nt | nt | 16.9 | -95.7 | nt
COc1ccc(Cc2nnc(NC(=O)C3CC(=O)N(c4ccc(OC)cc4)C3)s2)cc1 (stereo unspecified) | 0.5 | -1.9 | 72.6* | 6.0 | 9.0 | -1.5%
CC(NC(=O)c1cccc(Br)c1)c1ccccc1 (stereo unspecified) | -4.0 | 6.8 | 96.5* | -0.4 | 2.4 | 0.0%
C[C@H](CO)N1C[C@H](C)[C@H](CN(C)C(=O)Nc2ccc3c(c2)OCO3)Oc2ccc(NC(=O)Nc3cccc4ccccc34)cc2CC1=O | 3.7 | nt | nt | 0.7 | nt | nt
CC(=O)Nc1c(O)nc(SCC(=O)Nc2nnc(CC(C)C)s2)[nH]c1=O | nt | 5.9 | -2.6 | nt | -5.8 | nt
C[C@@H]1CN([C@H](C)CO)C(=O)c2cc(NC(=O)c3ccncc3)ccc2O[C@@H](C)CCCCO[C@H]1CN(C)Cc1ccc(C(F)(F)F)cc1 | 7.9 | -0.6 | nt | -2.4 | nt | nt
COC(=O)C(C)(C)NC(=O)c1cccs1 | -3.9 | 0.8 | 124.3* | -0.6 | 3.8 | 0.8%
